Data reported in PubChem BioAssay (Tox21).
Results filed as inconclusive are left out. Activity calls are given as the source filed them. Unless noted, calls follow the shape of the dose curve; as a rule, active = well fitted curve in the direction sought with a large enough effect in the repeat runs; inconclusive = weak or mixed curves; inactive = no such curve, though single readings can be large; an effect the other way counts as inactive or inconclusive. Where a SMILES comes first, the peptide text is derived from it.

Experiments:
[1] = A CellTox Green Cytotoxicity Assay to monitor cytotoxicity in HEK293 cells - 16 hour (AID 1224888); also: nearly all actives have a fitted effect of over 35% in size
Method in brief: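 Real-time, in one plate: 600 HEK293 cells/well with dead-cell DNA dye, pinned compound after 5 h, 37 C incubation over 40 h; viable cells give no appreciable fluorescence.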

[2] = qHTS RealTime-Glo MT Cell Viability Assay in HepG2 cells - 0 hour (AID 1224889); also: nearly all actives have a fitted effect of over 50% in size
Method in brief: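 HepG2 suspension premixed with RealTime-Glo reagents is plated at 600 cells per well and left 5 h at 37 C/5% CO2. Compounds in DMSO then go in, and bioluminescence reflecting viable cell number is recorded over 40 h.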

[3] = A CellTox Green Cytotoxicity Assay to monitor cytotoxicity in HepG2 cells - 8 hour (AID 1224890); also: nearly all actives have a fitted effect of over 45% in size
Method in brief: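 Cytotoxicity was tracked as dead-cell DNA fluorescence in HepG2 cells treated with test compounds at 37 C; each time-point value comes from one kinetic series spanning 0, 8, 16, 24, 32 and 40 h.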

[4] = qHTS assay to identify small molecule antagonists of the estrogen receptor alpha (ER-alpha) signaling pathway using the BG1 cell line in the presence of 0.1 nM 17-beta-estradiol - cell viability counter screen (AID 1259241); also: nearly all actives have a fitted effect of over 40% in size
Method in brief: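 In this screen, hormone-deprived VM7Luc4E2 cells were seeded at 4,000 per well, dosed with compound and 0.1 nM estradiol final, and incubated 22 hr at 37C and 5% CO2; fluorogenic live-cell protease signal reported viability.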

[5] = qHTS assay to identify small molecule antagonists of the androgen receptor (AR) signaling pathway using the MDA cell line in the presence of 0.5 nM R1881 - cell viability counter screen (AID 1259242); also: nearly all actives have a fitted effect of over 45% in size
Method in brief: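 Cells seeded at 3,000/well and allowed 5 hr at 37C, 0% CO2 before compound transfer and R1881 (0.5 nM final) addition; 16 hr later, live-cell protease fluorescence indicated cytotoxicity.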

[6] = target: Estrogen receptor (Homo sapiens) (UniProt P03372); test: qHTS assay to identify small molecule antagonists of the estrogen receptor alpha (ER-alpha) signaling pathway using the BG1 cell line in the presence of 0.1 nM 17-beta-estradiol (AID 1259244); also: nearly all actives have a fitted effect of over 50% in size
Sequence of Estrogen receptor (Homo sapiens) (P03372 whole entry, looked up): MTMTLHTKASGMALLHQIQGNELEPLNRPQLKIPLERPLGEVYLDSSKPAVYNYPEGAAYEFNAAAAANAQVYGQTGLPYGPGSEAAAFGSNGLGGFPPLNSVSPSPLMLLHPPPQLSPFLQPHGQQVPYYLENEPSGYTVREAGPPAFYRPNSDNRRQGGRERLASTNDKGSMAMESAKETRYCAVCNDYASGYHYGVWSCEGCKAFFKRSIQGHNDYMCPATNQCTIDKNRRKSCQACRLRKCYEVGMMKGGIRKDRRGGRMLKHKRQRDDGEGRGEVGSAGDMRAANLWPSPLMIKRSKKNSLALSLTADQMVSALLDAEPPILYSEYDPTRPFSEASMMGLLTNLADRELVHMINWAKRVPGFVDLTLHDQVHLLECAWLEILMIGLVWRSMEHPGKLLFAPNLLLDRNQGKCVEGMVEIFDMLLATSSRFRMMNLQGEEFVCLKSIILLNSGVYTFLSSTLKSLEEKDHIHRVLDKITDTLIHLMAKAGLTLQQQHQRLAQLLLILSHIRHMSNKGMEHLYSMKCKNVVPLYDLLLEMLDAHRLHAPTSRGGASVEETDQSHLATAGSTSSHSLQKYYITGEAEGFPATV
Method in brief: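 Luciferase signal from VM7Luc4E2 ERE-reporter cells, co-dosed with test compound and 0.1 nM final 17beta-estradiol for 22 h, read with ONE-Glo.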

[7] = qHTS assay to identify small molecule phospholipidosis (PLD) inducers (AID 1259344; active = well fitted curve in the direction sought with a large enough effect; an effect the other way counts as inactive or inconclusive)
Method in brief: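 After 4 h attachment on collagen I, HepG2 cells were dosed with compound alongside LipidTOX Red, kept 24 h at 37 C, fixed, and imaged for lamellar phospholipid pits.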

[8] = qHTS assay to identify small molecule HDAC inhibitors (AID 1259364);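 also: wild-type HCT-116 cells with endogenous class I/II HDAC activity; top concentration of the series differs between compounds; nearly all actives have a fitted effect of over 45% in size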
Method in brief: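 HCT-116 wt cells, 1,500/well, overnight attach. Compounds (DMSO) 2 h, 37 °C. HDAC-Glo I/II, 30 min RT. Luminescence.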

[9] = qHTS assay to identify small molecule agonists of the sonic hedgehog signaling (Shh) pathway - cell viability counter screen (AID 1259366); also: nearly all actives have a fitted effect of over 50% in size
Method in brief: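 In quantitative high-throughput format, 3T3 Gli1-Luc cells were exposed to compounds for 24hr and multiplexed for viability using CellTiter-Fluor, incubated 1hr at 37C before the fluorescence read.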

[10] = qHTS assay to identify small molecule antagonists of the sonic hedgehog signaling (Shh) pathway (AID 1259369; calls by dose curve; also: nearly all actives have a fitted effect of over 45% in size)
Method in brief: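 Read-out is luminescence from a firefly luciferase gene controlled by the Gli1 response element, in 3T3Gli1-Luc cells pre-incubated 4hr then exposed to compounds and conditioned medium for 24hr.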

[11] = target: Estrogen receptor beta (Homo sapiens) (UniProt Q92731); test: qHTS assay to identify small molecule antagonists of the estrogen receptor beta (ER-beta) signaling pathway (AID 1259378; active = well fitted inhibition curve with a large enough effect in the signal ratio in the repeat runs, not every such curve was filed as active; the % refers to the signal ratio)
Sequence of Estrogen receptor beta (Homo sapiens) (Q92731 whole entry, looked up): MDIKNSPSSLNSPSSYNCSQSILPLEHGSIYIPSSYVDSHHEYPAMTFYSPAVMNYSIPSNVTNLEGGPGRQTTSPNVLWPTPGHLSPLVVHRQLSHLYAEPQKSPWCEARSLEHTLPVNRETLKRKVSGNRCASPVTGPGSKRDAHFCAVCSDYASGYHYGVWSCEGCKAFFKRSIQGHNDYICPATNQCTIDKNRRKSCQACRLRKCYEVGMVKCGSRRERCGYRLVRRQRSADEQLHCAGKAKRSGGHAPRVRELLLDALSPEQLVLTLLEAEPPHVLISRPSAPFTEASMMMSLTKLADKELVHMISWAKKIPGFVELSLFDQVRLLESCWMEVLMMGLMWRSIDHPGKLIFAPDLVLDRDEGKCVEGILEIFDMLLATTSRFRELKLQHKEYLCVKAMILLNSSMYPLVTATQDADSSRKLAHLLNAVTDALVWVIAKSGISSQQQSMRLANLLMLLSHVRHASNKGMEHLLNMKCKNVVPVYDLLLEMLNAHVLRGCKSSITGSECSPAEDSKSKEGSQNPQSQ
Method in brief: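 ER-beta-UAS-bla HEK293T (GripTite) cells in 2% charcoal-stripped FBS medium were preincubated 6 hr at 37C, dosed with compound, then stimulated with 1 nM E2 (final) for 16 hr; beta-lactamase reporter read by B/G FRET fluorescence after 2 hr substrate loading.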

[12] = qHTS assay to identify small molecule agonists of the androgen receptor (AR) signaling pathway in the presence of an antagonist - cell viability counter screen (AID 1259379);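 also: MDA-kb2 human breast cancer cells carrying an MMTV luciferase reporter; series mostly up to about 92 µM; nearly all actives have a fitted effect of over 25% in size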
Method in brief: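 Each compound was tested at 15 concentrations on MDA-kb2 cells in the presence of 3.0uM nilutamide. Viability was measured by CellTiter-Fluor fluorescence after a 16 hr incubation at 37C in a CO2-free atmosphere.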

[13] = target: Androgen receptor (Homo sapiens) (UniProt P10275); test: qHTS assay to identify small molecule antagonists of the androgen receptor (AR) signaling pathway using the MDA cell line in the presence of 0.5 nM R1881 (AID 1259243); also: nearly all actives have a fitted effect of over 50% in size
Sequence of Androgen receptor (Homo sapiens) (P10275 whole entry, looked up): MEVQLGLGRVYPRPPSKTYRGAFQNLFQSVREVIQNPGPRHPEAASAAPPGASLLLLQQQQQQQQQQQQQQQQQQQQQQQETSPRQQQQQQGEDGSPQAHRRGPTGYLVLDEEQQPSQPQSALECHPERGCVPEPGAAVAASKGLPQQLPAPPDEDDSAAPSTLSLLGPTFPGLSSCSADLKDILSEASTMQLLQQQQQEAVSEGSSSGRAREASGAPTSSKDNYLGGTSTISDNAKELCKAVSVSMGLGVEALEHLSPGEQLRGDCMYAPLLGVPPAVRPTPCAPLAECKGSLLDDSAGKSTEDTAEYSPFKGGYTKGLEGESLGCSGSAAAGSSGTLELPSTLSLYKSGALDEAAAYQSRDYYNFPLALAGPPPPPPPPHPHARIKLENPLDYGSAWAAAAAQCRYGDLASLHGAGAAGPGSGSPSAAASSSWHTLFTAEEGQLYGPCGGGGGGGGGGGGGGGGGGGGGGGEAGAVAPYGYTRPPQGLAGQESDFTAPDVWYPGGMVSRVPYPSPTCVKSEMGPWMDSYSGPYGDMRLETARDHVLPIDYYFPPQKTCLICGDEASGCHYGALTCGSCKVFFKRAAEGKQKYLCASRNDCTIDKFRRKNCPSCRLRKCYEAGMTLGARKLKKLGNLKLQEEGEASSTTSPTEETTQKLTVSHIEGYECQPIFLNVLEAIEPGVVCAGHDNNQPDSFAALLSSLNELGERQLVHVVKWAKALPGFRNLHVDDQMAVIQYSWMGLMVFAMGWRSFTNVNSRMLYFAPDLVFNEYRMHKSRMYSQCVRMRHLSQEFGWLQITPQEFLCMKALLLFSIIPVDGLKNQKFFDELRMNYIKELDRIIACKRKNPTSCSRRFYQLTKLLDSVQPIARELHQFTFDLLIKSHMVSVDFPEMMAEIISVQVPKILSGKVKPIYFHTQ
Method in brief: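 Luminescence from an AR/GR-responsive MMTV-luciferase construct in MDA-kb2 breast carcinoma cells, read 30 min after ONE-Glo, following 16 hr co-treatment with compounds and 0.5 nM R1881.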

[14] = qHTS assay to identify small molecule HDAC inhibitors - cell viability counter screen (AID 1259365)
Method in brief: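 Measured quantity is CellTiter-Glo luminescence from wild-type HCT-116 cells after compound incubation of 2hr at 37C, 5% CO2; reagent developed 30min at room temperature.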

[15] = qHTS assay to identify small molecule antagonists of the sonic hedgehog signaling (Shh) pathway - cell viability counter screen (AID 1259367); also: nearly all actives have a fitted effect of over 55% in size
Method in brief: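 Conditioned medium drove Shh signaling in 3T3 Gli1-Luc cells exposed to compounds at 37C and 5% CO2. Viability was determined from CellTiter-Fluor fluorescence, with reagent incubated 1 hr after 23 hr of treatment.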

[16] = target: Androgen receptor (Homo sapiens) (UniProt P10275); test: qHTS assay to identify small molecule agonists of the androgen receptor (AR) signaling pathway in the presence of an antagonist (AID 1259381; calls by dose curve; also: nearly all actives have a fitted effect of over 15% in size)
Method in brief: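 Plated MDA-kb2 cells (3,000/well) were pre-incubated 5hr, given nilutamide (3.0uM final) or buffer, then dosed with compounds in DMSO at 15 concentrations. Luciferase activity was quantified by luminescence after 16hr at 37C.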

[17] = qHTS assay to identify small molecule antagonists of the estrogen receptor beta (ER-beta) signaling pathway - cell viability counter screen (AID 1259382); also: series mostly up to about 92 µM; nearly all actives have a fitted effect of over 55% in size
Method in brief: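 CellTiter-Glo ATP luminescence measured after the LiveBLAzer read in the same wells; ER-beta-UAS-bla HEK293T cells, 16 hr compound treatment with 1nM 17-beta-estradiol agonist at 37C, 5% CO2.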

[18] = qHTS assay to identify small molecule agonists of the sonic hedgehog signaling (Shh) pathway (AID 1259368; calls by dose curve;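 also: NIH/3T3-derived 3T3Gli1-Luc cells carrying a stable Gli1-driven firefly luciferase reporter; series mostly up to about 92 µM; nearly all actives have a fitted effect of over 15% in size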)
Method in brief: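 Following a 24 hr incubation with DMSO-dissolved compounds at 37 C, 5% CO2, Gli1-Luc NIH/3T3-derived cells received luciferase reagent for 30 min at room temperature prior to luminescence measurement.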

[19] = target: Estrogen receptor beta (Homo sapiens) (UniProt Q92731); test: qHTS assay to identify small molecule agonists of the estrogen receptor beta (ER-beta) signaling pathway (AID 1259377; active = well fitted activation curve with a large enough effect in the signal ratio in the repeat runs, not every such curve was filed as active; the % refers to the signal ratio)
Method in brief: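 Reporter cells (HEK293T, ER-beta-UAS-bla) receive compounds or DMSO after a 6 hr pre-incubation. They then incubate 16 hr at 37C/5% CO2, and fluorescence from LiveBLAzer B/G substrate is measured after 2 hours at room temperature.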

[20] = qHTS assay to identify small molecule agonists of the estrogen receptor beta (ER-beta) signaling pathway - cell viability counter screen (AID 1259380); also: nearly all actives have a fitted effect of over 30% in size
Method in brief: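 Compounds dissolved in DMSO were pin-transferred onto ER-beta-UAS-bla HEK293T cells that had settled 6 hr, and exposure ran 16 hr at 37C. Following the reporter read, CellTiter-Glo luminescence after 30 min at room temperature indicated cytotoxicity.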
% is scaled to controls: 0 for no effect and ±100 for the full control effect.

CC1=C(C(=O)O)N2C(=O)[C@@H](NC(=O)[C@H](N)c3ccccc3)[C@H]2SC1
inactive: Potency [1] | Potency [2] | Potency [3] | outcome [4] | outcome [5] | outcome [6] | outcome [7] | Potency [8] | outcome [9] | Potency [10] | Potency [11] | outcome [12]

CC(=O)N[C@@H](CO)C(=O)N[C@@H](CC(=O)O)C(=O)N[C@@H](CCCCN)C(=O)N1CCC[C@H]1C(=O)O (Ac-SDKP-OH)
inactive: Potency [1] | Potency [2] | Potency [3] | outcome [4] | outcome [5] | Potency [13] | Potency [8] | outcome [14] | outcome [15] | Potency [10] | Potency [11] | outcome [12] | outcome [16] | outcome [17]

CC(=O)CC(=O)OC(C)(C)C
inactive: Potency [1] | Potency [2] | Potency [3] | outcome [4] | outcome [5] | Potency [13] | outcome [6] | Potency [8] | outcome [14] | outcome [9] | outcome [15] | outcome [18] | Potency [10] | Potency [19] | Potency [11] | outcome [12] | outcome [16] | outcome [17]

CN1C[C@@H]2C[C@H]1CN2c1cc2c(cc1F)c(=O)c(C(=O)O)cn2C1CC1
inactive: activity change [1] -3.93% [at 15.8 µM, active compounds read high] | activity change, negative = cytotoxicity [2] 10% [at 15.8 µM] | cytotoxicity increase [3] 6.75% [at 15.8 µM] | activity change, negative = cytotoxicity [4] -8.33% [at 19 µM] | viability change, negative = cytotoxic [5] -2.38% [at 19 µM] | activity change, negative = inhibition [6] -0.393% [at 19 µM] | outcome [7] | activity change, negative = inhibition [8] 2.17% [at 19 µM] | activity change, negative = cytotoxicity [14] 5.3% [at 19 µM] | viability change, negative = cytotoxic [9] -1.9% [at 19 µM] | activity change [18] -1.48% [at 18.9 µM] | activity change, negative = inhibition [10] -3.45% [at 19 µM] | activation [19] 1.21% [at 19 µM] | activity change, negative = cytotoxicity [12] 0.0403% [at 19 µM] | activity change, negative = cytotoxicity [20] 1.14% [at 19 µM] | activity change, negative = cytotoxicity [17] 7% [at 19 µM]

O=C(NCN1CCOCC1)c1cnccn1
inactive: Potency [1] | Potency [2] | Potency [3] | outcome [4] | outcome [5] | Potency [13] | outcome [6] | outcome [7] | outcome [15] | outcome [18] | Potency [10] | outcome [12] | outcome [20] | outcome [16] | outcome [17]

Cc1ncc([N+](=O)[O-])n1CC(C)O (configuration not stated)
inactive: Potency [1] | Potency [2] | Potency [3] | outcome [4] | outcome [5] | outcome [6] | outcome [7] | Potency [8] | outcome [14] | outcome [9] | outcome [15] | outcome [18] | Potency [10] | Potency [19] | Potency [11] | outcome [12]

CC(C)C1OCCN1CCOC(=O)NCCCCCCNC(=O)OCCN1CCOC1C(C)C (configuration not stated)
inactive: Potency [1] | Potency [2] | Potency [3] | outcome [4] | outcome [5] | Potency [13] | outcome [6] | Potency [8] | outcome [14] | outcome [15] | outcome [18] | Potency [10] | Potency [19] | Potency [11] | outcome [12] | outcome [20] | outcome [16] | outcome [17]

Cc1c(C(=O)c2c[nH]n(C)c2=O)ccc(S(C)(=O)=O)c1C1=NOCC1
inactive: Potency [1] | Potency [2] | Potency [3] | outcome [4] | outcome [5] | Potency [13] | outcome [6] | Potency [8] | outcome [14] | outcome [9] | outcome [18] | Potency [10] | Potency [19] | Potency [11] | outcome [12] | outcome [20] | outcome [16] | outcome [17]
